Reference: PubChem BioAssay AID372 (MTDP, 2006)
Among all 100,000 compounds or so, about 770 (0.77%) were called active. No stated cut-off is given here; in the data, active means inhibition above about 50%; inactive means the rest. The entries come from a sample that favours actives as a whole.

target: Gag-Pol polyprotein (Human immunodeficiency virus type 1 group M subtype B (isolate HXB2)) (UniProt P04585); assay: RNase H inhibition, HIV 1 Gag Pol polyprotein, FRET biochemical assay, screening (AID 372); conditions: HIV-1 RT RNase H, FRET RNA/DNA substrate fluorescence; at 10 µM; active compounds read high

| Compound | inhibition |
| --- | --- |
| CCOc1ccc(/C=N/NC(=O)c2cc(-c3ccc4ccccc4c3)n[nH]2)cc1 | 14% (inactive) |
| COc1ccccc1CNC(=O)c1cccc(N(C)C)c1 | 56% (active) |
| O=C(O)COc1ccc(N2C(=O)C=CC2=O)cc1 | 35% (inactive) |
| O=c1c(C=NCC2CCCO2)c(C(F)(F)F)[nH]n1-c1nc2ccccc2s1 (configuration not stated) | 0% (inactive) |
| Oc1ccc(C=Nc2ccc(N=Cc3ccc(O)cc3)cc2)cc1 | 15% (inactive) |
| O=C(Nc1ccc(S(=O)(=O)N2CCCCCC2)cc1)c1cccc([N+](=O)[O-])c1 | 9% (inactive) |
| CN1C(=O)S/C(=C/c2cccn2-c2ccc(Cl)cc2)C1=O | 44% (inactive) |
| N#C/C(=C/c1cccc(Cl)c1)C(=O)Nc1cccc(Br)c1 | 12% (inactive) |
| Cc1ccccc1CNC(=O)c1ccc(N(C)S(=O)(=O)c2ccccc2)cc1 | 0% (inactive) |
| COc1cc2ccccc2cc1C(=O)Nc1cc([N+](=O)[O-])ccc1F | 46% (inactive) |
| O=C(Nc1ncc(Cc2cccc([N+](=O)[O-])c2)s1)c1cccc([N+](=O)[O-])c1 | 11% (inactive) |
| O=C1NC(=S)N(c2ccc(Cl)cc2)C(=O)/C1=C/c1cccn1-c1ccccc1 | 4% (inactive) |
| COC(=O)c1ccc(NC(=O)c2ccc3c(c2)C(=O)N(c2cccc([N+](=O)[O-])c2)C3=O)cc1 | 10% (inactive) |
| CN1C(=O)/C(=C/c2cccn2-c2ccc([N+](=O)[O-])cc2)SC1=S | 42% (inactive) |
| Cc1ccc(N2NC(=O)/C(=C/c3ccc(O)c([N+](=O)[O-])c3)C2=O)cc1 | 8% (inactive) |
| CC(=O)NCCc1c(C)n(Cc2ccccc2)c2ccccc12 | 2% (inactive) |
| COc1cccc(/C=C2/SC(NC(C)=O)=NC2=O)c1OC | 8% (inactive) |
| O=[N+]([O-])c1ccc(N2CCCC2)c(C(F)(F)F)c1 | 21% (inactive) |
| CC(=O)c1ccc(NC(=S)Nc2ccc3nccnc3c2)cc1 | 10% (inactive) |
| Cc1cccc(C)c1NC(=O)c1ccc(-c2ccc(Cl)cc2Cl)o1 | 28% (inactive) |
| CCOC(=O)c1cc(Br)c(Cl)cc1[N+](=O)[O-] | 10% (inactive) |

| Compound | inhibition |
| --- | --- |
| O=C1C(=O)N(c2cccnc2)C(c2ccc(F)cc2)/C1=C(\O)c1ccc(Cl)cc1 (configuration not stated) | 2% (inactive) |
| CCCOC(=O)C1=C(C)NC(=O)NC1c1cccc2ccccc12 (configuration not stated) | 4% (inactive) |
| CCOc1ccc(C(=O)Nc2ccc(C(C)=O)cc2)cc1[N+](=O)[O-] | 5% (inactive) |
| CC(=O)Nc1cccc(NC(=O)c2ccc(Cl)cc2Cl)c1 | 3% (inactive) |
| CCc1c(C)sc(NC(=O)c2ccncc2)c1C(=O)OC | 73% (active) |
| COc1cc(OC)cc(C(=O)Nc2ccc3oc(-c4ccc(I)cc4)nc3c2)c1 | 16% (inactive) |
| C#CCOc1ccc(C=C2C(=O)N(C)C(=S)N(C)C2=O)cc1Br | 21% (inactive) |
| O=C(/C=C/c1ccccc1)Nc1nc2ccc(Br)cc2s1 | 48% (inactive) |
| Cc1ccc(-c2nc3cc(Cl)ccc3o2)cc1NC(=O)c1cccc(Cl)c1 | 15% (inactive) |
| O=C(Nc1ccc(Cl)c(-c2nc3ncccc3o2)c1)c1ccc(Cl)cc1Cl | 6% (inactive) |
| CC(=O)ON=C1CC(C)(C)NC(C)(C)C1 | 4% (inactive) |
| Cc1ccc(SCCNC(=O)CN(c2ccccc2F)S(=O)(=O)c2ccccc2)cc1 | 10% (inactive) |
| Cc1ccc(S(=O)(=O)Oc2ccc(/C=C3\SC(=S)NC3=O)cc2)cc1 | 29% (inactive) |
| Cc1c(OCc2c(F)cccc2Cl)ccc2c3c(c(=O)oc12)CCC3 | 0% (inactive) |
| COc1cccc(OCCOC(=O)Nc2ccc(Cl)c(Cl)c2)c1 | 50% (active) |
| COc1cc(NC(=O)c2cc(Cl)c(OC)c(Cl)c2)ccc1NC(=O)c1cc2ccccc2o1 | 52% (active) |
| CC(=O)Nc1cccc(NC(=O)c2cc(Cl)ccc2Cl)c1 | 56% (active) |
| O=C(COc1ccc(Cl)cc1Cl)Nc1ccc(-c2nc3ccccc3s2)c(O)c1 | 27% (inactive) |
| O=C(Nc1ccc2oc(-c3ccccc3)nc2c1)c1ccc(-c2ccc([N+](=O)[O-])cc2)o1 | 54% (active) |
| CCCCOC(=O)c1cccc(-c2ccc(/C=C3\C(=O)N(c4ccc(S(N)(=O)=O)cc4)N=C3C)o2)c1 | 39% (inactive) |
| Cc1ccc(-n2nc3cc(C)c(NC(=O)c4cccc([N+](=O)[O-])c4C)cc3n2)cc1 | 51% (active) |

| Compound | inhibition |
| --- | --- |
| Cc1ccc(/C=C2\SC(=S)N(CCC(=O)Nc3ccc(S(N)(=O)=O)cc3)C2=O)cc1 | 57% (active) |
| O=C(Nc1nc(-c2ccc(Br)cc2)cs1)c1ccc([N+](=O)[O-])cc1 | 37% (inactive) |
| O=C(Nc1cccc(NC(=O)C(Cl)(Cl)Cl)c1)c1ccc(Cl)cc1Cl | 13% (inactive) |
| CC(C)c1ccc(/C=C/C(=O)Nn2cnnc2)cc1 | 0% (inactive) |
| Cc1ccc2oc(-c3ccc(NC(=O)c4ccc(C)c([N+](=O)[O-])c4)cc3)nc2c1 | 0% (inactive) |
| CC(=O)CSc1nc(-c2ccccc2)c(-c2ccccc2)o1 | 50% (active) |
| Cc1ccc2nc(NNC(=O)CCC(=O)O)nc(-c3ccccc3)c2c1 | 15% (inactive) |
| O=C(COc1ccc(Cl)cc1)Nc1ncc(S(=O)(=O)c2ccc([N+](=O)[O-])cc2)s1 | 12% (inactive) |
| O=C(Cn1cc(/C=C2/C(=O)NC(=O)N(c3cccc(Cl)c3)C2=O)c2ccccc21)Nc1ccccc1 | 32% (inactive) |
| Nc1ccc(/C=C2/SC(=S)NC2=O)cc1 | 4% (inactive) |
| CC(=O)Nc1ccc(N=Cc2cccc(C)c2)cc1 | 4% (inactive) |
| Oc1ccccc1-c1nc(-c2ccccc2)c(-c2cccs2)[nH]1 | 12% (inactive) |
| CCOC(=O)c1sc(NC(=O)C2CC3CCC2C3)c(C(=O)OCC)c1C (configuration not stated) | 10% (inactive) |
| O=C(Nc1ccc(Cl)c(-c2nc3ccccc3[nH]2)c1)c1cc2ccccc2o1 | 11% (inactive) |
| CCSc1nc(-c2ccccc2)nc(C(Cl)Cl)n1 | 25% (inactive) |
| COc1cccc(OCCn2cc(C=C3C(=O)NC(=O)NC3=O)c3ccccc32)c1 | 12% (inactive) |
| Cc1ccc(CSCCNC(=O)CN(c2cccc(C)c2)S(C)(=O)=O)cc1 | 18% (inactive) |
| Oc1c(C=Nc2cccc3nsnc23)cc(Br)c2ccccc12 | 5% (inactive) |
| Cc1ccc(C)c(OCCOc2c(Cl)cc(Cl)cc2/C=C2\SC(=S)NC2=O)c1 | 33% (inactive) |
| CCc1cccc(C)c1NC(=O)/C(C#N)=C/c1ccccc1 | 4% (inactive) |
